Only a sample is shown.
aSyn UTR act – Activators via SNCA 5'UTR binding, MLPCN | hit rate 7.1% among 300,000 | AID 1814, 2009 | activity score, % (tested at 7.5 µM), hits read low | alpha-synuclein 5'UTR reporter, activators screen; in the data active = activity score below about -60%
Active calls of the source: *.

SMILES | aSyn UTR act
COc1ccc(CN2CCN(Cc3cccn3-c3ncccn3)CC2CCO)c(C)c1C (stereo not drawn) | 59.8
CCSc1nnc(-c2ccc(OC)cc2)o1 | -185.9*
O=C(CSc1ncccn1)c1ccccc1Br | -64.5*
CN1CCN(C(=O)/C=C/c2c(F)cccc2Cl)CC1 | -67.6*
O=C(NCC(=O)N1CCN(c2ncccn2)CC1)c1cccs1 | -66.5*
O=C(Nc1ccc(-c2nc3ncccc3o2)cc1)c1ccc(Br)o1 | -102.9*
COc1ccc(NC(=S)Nc2ncccc2C)cc1OC | -106.6*
O=C(NNC(=S)Nc1ccccc1)c1cccc(Br)c1 | -94.9*
O=C(C#Cc1ccccc1)c1ccco1 | -140.8*
Cc1nc2cc(-c3ccccc3)sc2c(=O)n1N | 110.7
Cc1ccccc1OCC(=O)Nc1nc2ccccc2[nH]1 | -111.2*
O=C(Cc1ccccc1)NNC(=S)NC(=O)c1cccs1 | 75.4
CCOC(=O)c1sc(-c2ccccc2)cc1N | -116.3*
COc1nc(NCCO)nc(Nc2ccccc2F)n1 | -96.9*
CC(=O)c1cccc(Nc2ccc(-c3ccccc3F)nn2)c1 | -155.5*
Cc1ccc2nc(-c3ccncc3)[nH]c2c1 | -120.4*
c1ccc(-c2nc3nc4ccccc4nc3n2Cc2ccco2)cc1 | -106.3*
COc1cc(OC)c(C(=O)O/N=C(\N)c2cccc(C)c2)cc1OC | -67.5*
COc1ccc(N=C(C)C2=C(O)CSC2=O)cc1 | -72.0*
COc1cc(/C=C/c2nc(-c3ccccc3O)n[nH]2)cc(OC)c1OC | -117.5*
CSc1ccc(-c2nc(CSCC(=O)N3CCOCC3)c(C)o2)cc1 | -77.5*
Nc1c(C(=O)Nc2ccc3c(c2)OCCO3)nnn1Cc1cccc(Br)c1 | -163.3*
CCc1ccc2nc3nc(C)cc(C)c3c(N)c2c1 | -391.4*
CCOc1ccc2nc(NC(=O)C3(C)CC3(Br)Br)sc2c1 (stereo not drawn) | -128.0*
COc1cc(C(=O)N=c2sc3c(C)ccc(OC)c3n2C)cc(OC)c1OC | -222.3*
SMILES | aSyn UTR act
O=C(CN1CCCC1)Nc1ccc(NC(=O)Nc2ccccc2)cc1 | -194.1*
CSc1nnc(-c2cc3c(s2)-c2ccccc2CC3)o1 | -169.5*
Fc1ccc(-c2nnn(Cc3ccccc3Cl)n2)cc1 | -68.9*
O=C(Nc1ccc2c(c1)CCC2)c1c(F)cccc1Cl | -158.8*
COc1cccc(COc2ccc3c(C)cc(=O)oc3c2)c1 | -164.5*
COc1ccccc1N=C1NC(=O)/C(=C/c2ccc(N(C)C)cc2)S1 | -194.2*
Cc1ccc(NC(=O)c2noc3c2CCC3)cc1C | -74.8*
O=[N+]([O-])c1ccccc1NCCOc1ccccc1 | -227.3*
O=C(NCCc1ccccc1F)c1ccc2c(c1)OCCO2 | 108.2
O=C(Nc1ccc2c(c1)OCO2)c1ccc2nc[nH]c2c1 | -112.4*
N/C(=N\OC(=O)c1cc(Cl)ccc1Cl)c1ccncc1 | -229.4*
CC(C)c1ccc(NC(=O)CCc2ccccc2)cc1 | -388.9*
Cc1cccc(NC(=O)C(=O)NCc2ccccn2)c1 | -70.4*
Cc1cccc(/C(N)=N/OC(=O)CCC2CCCCC2)c1 | -108.7*
COc1ccc2[nH]c(C(=O)NCCc3ccccc3)cc2c1 | -92.0*
Cc1ccc(-n2c(C)nn(CCOc3ccccc3)c2=O)cc1 | -104.3*
Cc1ccc(NC(=O)C(=O)C2C(=O)Nc3ccccc32)cc1 (stereo not drawn) | -77.4*
Cc1csc(SCC(=O)c2cc(C)n(Cc3cccs3)c2C)n1 | 73.0
CCOc1ccc(Nc2nc(-c3cccnc3)cs2)cc1 | -223.2*
CCOC(=O)c1ccc(NC(=O)Nc2ncccc2C)cc1 | -102.4*
CCOC(=O)c1c(NC(=O)CSc2cccc[n+]2[O-])sc(C(=O)Nc2ccccc2)c1C | -104.7*
Cc1csc(NC(=O)CSc2nnc(-c3ccncc3)o2)n1 | -99.4*
O=C1OC(c2ccccc2)=N/C1=C\N1CCCCC1 | -151.6*
N#C/C(=C\c1ccco1)Sc1nc2ccccc2s1 | -83.6*
CS(=O)(=O)N1N=C(c2ccc(Br)cc2)CC1c1ccc2c(c1)OCO2 (stereo not drawn) | -321.9*
SMILES | aSyn UTR act
COc1ccc(N(C(=O)c2cc3ccccc3oc2=O)C2C=CS(=O)(=O)C2)cc1 (stereo not drawn) | -61.8*
Clc1ccc(/C=C/c2nc3ccccc3[nH]2)cc1 | 60.9
Nc1ccc2oc(-c3cccs3)nc2c1 | -88.8*
COc1ccc(CCN2CC(C(=O)N(C)Cc3ccc(C)o3)CCC2=O)cc1 (stereo not drawn) | -86.9*
Cc1ccoc1C(=O)Nc1cccc2ccccc12 | -92.2*
COc1ccc2oc(C(=O)Nc3ccc(C)cn3)c(C)c2c1 | -124.2*
O=C(Cc1ccc2c(c1)CCCC2)Nc1ccc2ccccc2c1 | -160.5*
CC(C)(C)c1csc(N/N=C/c2ccc(O)cc2)n1 | -164.7*
COc1ccc(OCc2cc(C(=O)N3CCSCC3)no2)c(Cl)c1 | -107.5*
COc1ccc(NC(=O)c2ccco2)c(OC)c1 | -128.3*
COc1ccc(-c2nc(-c3ccc(NC(=O)c4ccncc4)cc3)no2)cc1OC | -155.0*
O=C(Nc1ccc(-c2csc(Nc3ccccc3)n2)cc1)c1ccccc1 | -86.9*
O=C(NNC(=O)c1cc2ccccc2cc1O)c1cccs1 | -192.7*
Cc1ccccc1-c1nnc(CN2CCC(C)CC2)o1 | -76.5*
C/C(=N\Nc1cccc([N+](=O)[O-])c1)c1ccccc1O | -165.9*
O=C(Cc1cccs1)NCc1ccc2c(c1)OCO2 | -64.5*
Nc1nc(Nc2ccccc2)nc2ccccc12 | -82.4*
CC(=O)NC1Sc2ccccc2N=C1c1ccccc1 (stereo not drawn) | -180.7*
COc1ccc(C(=O)C(OC(=O)c2ccccc2)c2ccccc2)cc1 (stereo not drawn) | -169.0*
Cn1ncc(Cl)c1C(=O)Nc1ccc(Cl)cn1 | -113.8*
Cc1cc([N+](=O)[O-])ccc1NC(=O)/C=C/c1cccs1 | -157.6*
COc1ccc(/C=C2\CCn3c2nc2ccccc2c3=O)cc1OC | -256.1*
Cc1ccc(C(=O)Nc2ccc(SC(F)F)cc2)s1 | -161.2*
c1ccc(OCCSc2nc3ccccc3[nH]2)cc1 | -127.6*
COc1ccccc1C(=O)NNC(=O)c1ccccc1 | -74.0*
SMILES | aSyn UTR act
Cc1ccc(C(=O)NCCCc2ccccc2)s1 | -136.8*
Cc1[nH]c2ccccc2c1C(=O)NS(=O)(=O)Nc1ccc(Cl)cc1 | -81.7*
COc1ccc(-c2ccc(OC)cc2)cc1 | -120.3*
Cn1c(-c2ccc(CN3CCCCC3)o2)nc2ccccc21 | -89.3*
CC(C)CC(=O)NC(c1cccs1)c1ccc2cccnc2c1O (stereo not drawn) | 74.0
CC(C)c1ccc(NC(=S)NNC(=O)c2cccs2)cc1 | -95.3*
C/C(=N\Nc1nc(C)cc(-c2ccccc2)n1)c1ccccc1 | -101.9*
CCOc1ccc(-c2nc(-c3ccncc3)no2)cc1OCC | -95.4*
CC(C)(O)C#Cc1ccc(C(=O)Nc2ccc3c(c2)OCO3)s1 | -143.4*
COc1cccc(NC(=O)N2CCc3ccccc3C2)c1 | -104.4*
O=C1c2ccccc2-c2nc3ccccc3nc21 | -181.9*
Cc1nc2cc(NCc3ccc(Cl)cc3)ccc2n1C | -66.8*
